For 30 sequences, sensor-assay potency score (higher = more potent) results are on record in the OligoGym collection.

Targets include FIZ1; FKBPL; FNBP1L; FPGS; FTL; FRRS1; FRMD4B.
Holding throughout (experiment): pooled miR-30 sensor sort-seq; sequence = guide strand
Details in all cases: shRNA
Note: reference of the scale not given here.

As to TTTCTCACCAGTGTGGACGACC, in the assay with FIZ1, the sensor-assay potency score (higher = more potent) is -0.391.

TGGTACAGGGTGTCTTCCGAGG gave a sensor-assay potency score (higher = more potent) with FIZ1 of -1.47.

TTCGGTAGGAGGGTCTCGGGGC returned a sensor-assay potency score (higher = more potent) in the assay with FKBPL of -0.399.

Turning to TAAGCTGTCGAACTGATCCCAC, the sensor-assay potency score (higher = more potent) with FNBP1L stood at 0.0926.

TGTCTGAGGGTCACCCCGCTGG had a sensor-assay potency score (higher = more potent) with FPGS of -0.513.

Turning to TCTAGGAAGTGAGTCTCCAGGA, the sensor-assay potency score (higher = more potent) with FTL was -0.902.

TTATTCTAGCAGCTGTTCCCAT displayed a sensor-assay potency score (higher = more potent) in the assay with FRRS1 of -0.391.

In turn, TTCACTTCCTCATCTAGGAAGT showed a sensor-assay potency score (higher = more potent) with FTL of -0.832.

For the sequence TTCGAAGAGATACTCGCCCAGC, the sensor-assay potency score (higher = more potent) with FTL is -0.73.

In the assay with FRRS1, TAACTTCAATCTGATCTCCTGG gave a sensor-assay potency score (higher = more potent) of 0.0664.

For TTGACCAGGCTGTTGACGGCTG, the sensor-assay potency score (higher = more potent) in the assay with FTL was -0.48.

In the assay with FRRS1, TAACAGTAGTCATCCATGCCAC registered a sensor-assay potency score (higher = more potent) of -0.274.

In the assay with FRRS1, TAAGGCACCATGAACCTTCAGA had a sensor-assay potency score (higher = more potent) of -0.182.

In the assay with FTL, TAGGAAGTGAGTCTCCAGGAAG displayed a sensor-assay potency score (higher = more potent) of -1.72.

Consider TTCTTCTGAAAGAACACTGCAT, for which, in the assay with FRRS1, the sensor-assay potency score (higher = more potent) was 0.427.

Turning to TCTTGATAAGCTTCACTTCCTC, in the assay with FTL, the sensor-assay potency score (higher = more potent) is -0.871.

As for TCGCGGTCGAAATAGAAGCCCA, the sensor-assay potency score (higher = more potent) with FTL is -1.25.

On to TAAATTGCCAACACTGCCTTTT, for which the sensor-assay potency score (higher = more potent) in the assay with FRRS1 was -0.275.

In turn, TTTTACCCCACTCATCTTCAGC had a sensor-assay potency score (higher = more potent) with FTL of -1.2.

Consider TGATAAGCTTCACTTCCTCATC, for which the sensor-assay potency score (higher = more potent) with FTL is -1.37.

As to TAGACATTGCCATAGCAGCTGG, the sensor-assay potency score (higher = more potent) with FRMD4B was -0.855.

Consider TTGAAACTGAAATCCTTCGTGG, for which the sensor-assay potency score (higher = more potent) with FRMD4B turned out to be 0.853.

Turning to TTCTCCTCGGCCAATTCGCGGA, the sensor-assay potency score (higher = more potent) with FTL is -1.13.

For the sequence TTGATGTCCTGGAAGAGAGCGC, in the assay with FTL, the sensor-assay potency score (higher = more potent) was -0.331.

In turn, TCCAGAGCCACATCATCGCGGT displayed a sensor-assay potency score (higher = more potent) with FTL of -0.991.

For the sequence ATAAGCATCATCATCACCCATC, in the assay with FRRS1, the sensor-assay potency score (higher = more potent) is -0.528.

In the assay with FTL, TTTCGAAGAGATACTCGCCCAG returned a sensor-assay potency score (higher = more potent) of -0.301.

In the case of TTTTATACTTCTCAACAACTGT, in the assay with FRRS1, the sensor-assay potency score (higher = more potent) is -0.421.

Take TTCAGCTGGCTTCTTGATGTCC: the sensor-assay potency score (higher = more potent) with FTL was -0.855.

TTACTTGCCATGATGAACTGAC: the sensor-assay potency score (higher = more potent) with FRMD4B was found to be 0.412.
